# Inconclusive results are not listed. Values without a mark were called inactive. Activity calls are given as the source filed them. Calls follow the shape of the dose curve; as a rule, active = well fitted inhibition curve with a large enough effect; inconclusive = small, poorly fitted or top-dose-only effect; inactive = flat fitted curve, though single readings scatter.
# Tested on: CRL-7250
# Assay: Cytotoxic Profiling of Annotated Libraries Using Quantitative High-Throughput Screening (AID 1296008); also: nearly all actives have a fitted effect of over 60% in size
# Conditions: Five cell lines viability, CellTiter-Glo ATP luminescence, 48-72 h; max response: active compounds read low
# Procedure, shortened: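 Compounds were pin-transferred onto cells and incubated 48 or 72 hr at 37 degree Celsius, 95% humidity. CellTiter-Glo was added, plates sat 10 min at room temperature, then ATP-coupled luminescence was imaged as the viability read-out.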
# % is scaled to controls: 0 for no effect and ±100 for the full control effect; potency is read from the fitted curve at half-maximal effect.
SMILES,outcome,max response [%],Potency
CCCCCCCOc1cc2c(cc1/C(C)=C/c1ccc(C(=O)O)cc1)C(C)(C)CCS2(=O)=O,inactive,,
Cc1c(OCc2cccc(-c3ccc(C(=O)O)cc3)c2)cc2c(c1C)C(=O)C(C1CCCC1)C2 (stereo unspecified),,3.68,
CC(=O)OC1C(OC(=O)c2ccccc2)C2C(=C(C)CCC2(C)C)C23CCC(C)(C2)C(=O)CC13 (stereo unspecified),,-34.2,
CCN(Cc1cc(Nc2nc(C)cn3c(-c4cn[nH]c4)cnc23)sn1)C(C)(C)CO,,,0.0731 µM (active)
CNC(=O)c1cc(Oc2ccc(NC(=O)c3cccc(C(F)(F)F)c3)cc2)ccn1,,-16.9,
O=C(NS(=O)(=O)c1ccc(Br)s1)c1ccc(Cl)cc1Cl,,-22.3,
COc1cc(O)c2c(c1)/C=C/C[C@H](O)[C@H](O)C(=O)/C=C\C[C@H](C)OC2=O,,,16.4 µM (active)
CCOc1cc(C(C)(C)C)ccc1C1=NC(C)(c2ccc(Cl)cc2)C(C)(c2ccc(Cl)cc2)N1C(=O)N1CCN(CCCS(C)(=O)=O)CC1 (stereo unspecified),,,5.17 µM (active)
NC(=O)CCCSc1nc(N)nc(-c2c(Cl)cc3c4c(cccc24)COC3)n1,,,1.46 µM (active)
CC(F)(F)CN1CCOc2c(nn(-c3ccccc3Cl)c2-c2ccc(Cl)cc2)C1=O,inactive,,
CCCn1ncc(CN2CCCC(C(=O)c3cccc(OC(C)C)c3)C2)c1C (stereo unspecified),,-26.8,
CC(C)=C[C@@H]1[C@H](CO[C@@H]2O[C@H](CO)[C@@H](O)[C@H](O)[C@H]2O)C1(C)C,inactive,,
O=C(Nc1ccccc1)c1ccc(Nc2nnc(-c3ccc(O)cc3)c3ccccc23)cc1,,-21.4,
CCc1cc2c(cc1CC)CC(NCC(O)c1ccc(O)c3[nH]c(=O)ccc13)C2 (stereo unspecified),inactive,,
COC(=O)C[C@H]1[C@]2(C)C3=C(C)[C@H](c4ccoc4)C[C@H]3O[C@@H]2[C@H](O)C2[C@](C)(C(=O)OC)C=CC(=O)[C@@]21C (stereo partly specified),,-6.81,
COc1cccc(-c2cc(F)ccc2C2Cc3nc(N)nc(C)c3C(=O)N2)n1 (stereo unspecified),,,0.146 µM (active)
CCC(C)CNCC(=O)N1CCc2sccc2C1COc1cccc(C)c1 (stereo unspecified),,-0.461,
C/C=C/[C@@H]1C=C[C@@H]2C[C@H](C)CC[C@H]2[C@]1(C)/C(O)=C1/C(=O)[C@@H](CO)N(C)C1=O,inactive,,

SMILES,outcome,max response [%],Potency
Cc1cc(C(C)Nc2ccccc2C(=O)O)c2nc(N3CCOCC3)cc(=O)n2c1 (stereo unspecified),,-22.4,
CCc1cccc(CC)c1-n1c(C=C(C)C)c(C(=O)N2CCNCC2)cc(-c2nc(-c3ccc(C(F)(F)F)cc3)cs2)c1=O,inactive,,
Cc1noc(C)c1-c1cc(O)cc(C(O)c2ccccc2)c1 (stereo unspecified),,,7.31 µM (active)
CCCc1ccc(OCC(=O)N(Cc2nc(-c3cccnc3)no2)C(C)C)cc1,,,23.1 µM (active)
CC1(C)CC[C@]2(C(=O)O)CC[C@]3(C)C(=CCC4[C@@]5(C)C[C@@H](O)[C@H](O)[C@@](C)(CO)C5CC[C@]43C)[C@@H]2[C@@H]1O (stereo partly specified),,2.24,
C[C@@H](Nc1ncnc2[nH]c(-c3ccc(O)cc3)cc12)c1ccccc1,,-9.15,
CC(=O)NC(C)c1cnc(-c2cnc(Oc3ccc(OC(C)C)cc3)s2)s1 (stereo unspecified),,-17.1,
C/C(=C/C=C\C=C\Cc1cnco1)[C@@H](O)C(C)(C)C(N)=O,,0.0485,
COc1cc(C(C)C)c(Oc2cnc(N)nc2N)cc1I,,-1.85,
Cc1nc2c(C(F)(F)F)cccc2nc1-c1ccc(-c2cccc(S(C)(=O)=O)c2)cc1,,-1.09,
O=C(NCCCN1CCOCC1)c1cnn2c(-c3ccccc3)cc(-c3ccccc3)nc12,,-7.62,
COC(=O)c1cc(Br)cnc1N1CCC(NC2CCCCC2)C(O)C1 (stereo unspecified),inactive,,
CC(=O)Nc1nc(C)c(-c2nc(N3CCCC(O)C3)no2)s1 (stereo unspecified),,,8.2 µM (active)
O=C(NNc1nc2cc(F)ccc2n2cccc12)c1cnccn1,,,1.3 µM (active)
O=C(Nc1nc2ccc([N+](=O)[O-])cc2s1)C1CCCCC1,,-7.28,
O=C1c2ccc(Nc3ccc(F)cc3F)cc2CCc2ccc(OCC(O)CO)cc21 (stereo unspecified),,-2.8,
CC1(C)OC[C@H](NC(=O)Nc2ccc(Br)cc2Br)[C@H](c2ccccc2)O1,inactive,,
COc1cc(CN(CCN)C(=O)c2cccs2)ccc1OCc1ccccc1,,4.59,

# From PubChem BioAssay (NCATS)
